High-throughput results as filed in PubChem BioAssay.
TDP1 inh = blocks human tyrosyl-DNA phosphodiesterase 1; Q9NUW8; recombinant TDP1, AlphaScreen DNA substrate cleavage; Potency, µM (doses to about 130 µM), usual class: inhibitors; actives 0.28% (n = 350,000); AID 485290; also: nearly all actives have a fitted effect of over 40% in size
Target sequence (Q9NUW8 whole entry, looked up): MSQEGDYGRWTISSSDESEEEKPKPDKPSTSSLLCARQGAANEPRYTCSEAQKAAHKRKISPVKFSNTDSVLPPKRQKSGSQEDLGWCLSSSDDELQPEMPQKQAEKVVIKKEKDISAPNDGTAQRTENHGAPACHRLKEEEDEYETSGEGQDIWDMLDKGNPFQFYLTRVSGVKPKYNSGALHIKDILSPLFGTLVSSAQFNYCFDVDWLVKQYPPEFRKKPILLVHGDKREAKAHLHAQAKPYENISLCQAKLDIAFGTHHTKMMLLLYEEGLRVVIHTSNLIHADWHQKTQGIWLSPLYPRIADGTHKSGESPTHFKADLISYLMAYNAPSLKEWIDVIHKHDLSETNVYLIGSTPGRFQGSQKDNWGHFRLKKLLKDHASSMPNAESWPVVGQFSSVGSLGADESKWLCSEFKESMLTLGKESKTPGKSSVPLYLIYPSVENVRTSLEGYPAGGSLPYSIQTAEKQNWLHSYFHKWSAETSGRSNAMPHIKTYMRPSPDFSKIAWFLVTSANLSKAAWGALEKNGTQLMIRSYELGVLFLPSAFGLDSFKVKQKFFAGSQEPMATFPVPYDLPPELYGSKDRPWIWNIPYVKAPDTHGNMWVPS
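Recombinant human Tdp1 (E. coli-expressed, 1 nM final) preincubated with compounds 15 min at room temperature, then 5'-biotin/3'-phosphotyrosine-FITC DNA substrate (15 nM final) added for 5 min. AlphaScreen beads (10 ug/ml final) added 10 min; cleavage lowers signal.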
TDP1 cell CPT = growth inhibition of DT40 Tdp1-/-;hTDP1 cells with camptothecin (screen for TDP1 inhibitors). chicken DT40 Tdp1-/-;hTDP1 cells + 20 nM CPT, ATP luminescence, 48 h. Potency, µM (highest dose often 46.2 µM), actives largely listed as inhibitors. actives 12% (n = 420,000). AID 686979; also: nearly all actives have a fitted effect of over 55% in size
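Chicken DT40 Tdp1-/- cells complemented with human TDP1, 400 cells/well, exposed to compounds plus 20 nM camptothecin for at least 48 h at 37 C; viability read as ATP content by CellTiter-Glo luminescence.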
DT40 TDP1 no CPT = qHTS for Inhibitors of human tyrosyl-DNA phosphodiesterase 1 (TDP1): qHTS in cells in absence of CPT; AID 686978, 2013; actives 15% (n = 420,000); Potency, µM (titrated, usually from 46.2 µM), actives largely listed as inhibitors; DT40 Tdp1-/- hTDP1 cells, no CPT, ATP luminescence, 48 h; also: nearly all actives have a fitted effect of over 55% in size
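Cells were dispensed at 400 per well, compounds added by pin tool, plates incubated ≥48 hr at 37 °C, then CellTiter-Glo added for 30 min at room temperature before luminescence reading. Line: DT40 Tdp1-/- complemented with hTDP1; camptothecin omitted.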
VP16 counter = inhibits Gal4-VP16 luciferase reporter, ROR gamma counter-screen; actives 3.5% (n = 310,000); AID 2546; Drosophila S2 Gal4-VP16 UAS-luciferase, luminescence, 20 h; Potency, µM (titrated, usually from 53.6 µM), hits mostly inhibitors;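 also: Gal4-VP16 expression switched on by copper sulfate through the metallothionein promoter; nearly all actives have a fitted effect of over 50% in size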
RORg inh = blocks mouse ROR gamma transcriptional activity; P51450; Drosophila S2 Gal4-RORgamma UAS-luciferase reporter, 20 h; Potency, µM (doses to about 53.6 µM), most hits filed as inhibitors; actives 5.4% (n = 310,000); AID 2551; also: nearly all actives have a fitted effect of over 60% in size
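In this cell-based reporter format, copper sulfate (700 uM final) drives Gal4–ROR gamma fusion expression from a metallothionein promoter in Drosophila Schneider cells; compounds preincubated 1 hr, reporter read after 20 hr at ambient temperature.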
A number is an active result; . = inactive; ? = inconclusive; / = not tested or not shown; ! = a repeat was not active; [ ] = remark or other dose. A selection: hits, their analogues and other compounds. The true share with any hit is near 19%. Calls follow the shape of the dose curve; as a rule, active = well fitted curve in the direction sought with a large enough effect; inconclusive = small, poorly fitted or top-dose-only effect, or another doubt; inactive = no such curve, though single readings can be large; an effect the other way counts as inactive or inconclusive.

SMILES | TDP1 inh | TDP1 cell CPT | DT40 TDP1 no CPT | VP16 counter | RORg inh
Cc1cc(-c2nnc(CCC(=O)N(CC3CCC3)CC3CCCO3)o2)no1 (centres undefined) | . | ? | . | . | .
CN(C(=O)CSc1nnc(Nc2ccccc2)s1)c1c(N)n(Cc2ccccc2)c(=O)[nH]c1=O | . | ? | ? | . | .
C=CC[C@@H](CC(=O)N(CCO)Cc1ccccc1)C(=O)NCCOC(=O)[C@H](CC=C)CC(=O)OC(C)(C)C | . | ? | ? | / | /
CN(C)C1=NC[C@H](Cc2ccccc2)N1CCCC1CCCCC1 | . | 7.3µM | 6.5µM | / | /
CCN(CC)CC(=O)c1c[nH]c2ccc(C)cc12 | . | 21µM | 23µM | . | .
Cc1c(C(=O)NCCc2ccc(Cl)cc2)sc2nc3n(c(=O)c12)CCCC3 | . | ? | 18.4µM | / | /
COc1ccc(N2CCC(CNC(=O)Nc3cccc(OC)c3)C2)cc1 (centres undefined) | . | ? | ? | . | .
O=C(NC1CCCCC1)c1ccc2ccccc2c1O | / | ? | 15µM | / | /
Cc1nc2cc(-c3ccccc3)nn2c(C)c1CCC(=O)NC(C)c1ccc2c(c1)OCCO2 (centres undefined) | . | ? | 18µM | . | .
O=C(NCCc1cnc[nH]1)Nc1cccc(C(F)(F)F)c1 | . | . | . | . | .
CCOC(=O)c1cccc(NC(=O)CC2C(=O)N(c3ccc(OC)cc3)C(=O)N2C2CCCC2)c1 (centres undefined) | . | 23.1µM | 23.1µM | / | /
C[n+]1nc(Nc2ccccc2)sc1-c1ccc(O)cc1 | / | ? | . | . | .
Cc1ccc(S(=O)(=O)Nc2ccc3c(c2)C(=O)N([C@@H](C)CO)C[C@@H](C)[C@@H](CN(C)C(=O)NC(C)C)OCCCC[C@H](C)O3)cc1 | / | . | ? | / | /
COc1cc2c(cc1OC)C(C)N(C(=S)NC(=O)c1ccccc1)CC2 (centres undefined) | . | ? | 21µM | 2.2µM | 1.3µM
C[C@H](O)C#Cc1ccc2c(c1)O[C@@H](CN(C)Cc1ccc(-c3ccccc3)cc1)[C@H](C)CN([C@@H](C)CO)S2(=O)=O | / | 2.9µM | 3.7µM | / | /
c1ccc(-c2nc(-c3ccco3)cs2)nc1 | . | 14.6µM | 16.4µM | . | ?
CCCCOC(=O)CCc1c(C)n[nH]c1C | . | . | . | . | .
CC(CNC(=O)CN1C(=O)NC2(CCCCC2C)C1=O)c1ccccc1 (centres undefined) | . | . | . | / | /
Cc1ccc(-c2c(C(=O)Nc3ccccc3F)oc(=O)c3ccccc23)cc1 | . | ? | ? | / | /
COc1ccc(/C=N\NC(=O)COc2ccc(C(C)(C)C)cc2)cc1Cn1nc(C)cc1C | . | ? | 20.6µM | . | .
CC(C)(C)c1ccc(OCCCC(=O)NNC(=O)c2ccccc2O)cc1 | . | ? | 18.4µM | / | /
Nc1c(-c2ccccc2)cnn1-c1ccc(C(=O)O)cc1 | . | . | . | ? | 10µM
O=C(NCc1ccccc1)C12CN(Cc3ccccc3)CC1C(c1ccc([N+](=O)[O-])cc1)=NO2 (centres undefined) | . | ? | ? | . | .
CCOc1ncnc2c1sc1nc3c(cc12)COC(C)(C)C3 | / | . | . | / | /
C/C(=N\Nc1ccc(Cl)c(C(=O)O)c1)c1ccccn1 | . | . | . | . | ?
SMILES | TDP1 inh | TDP1 cell CPT | DT40 TDP1 no CPT | VP16 counter | RORg inh
COc1ccc(NC(=O)CS(=O)(=O)c2cccc(Cl)c2)cc1 | / | ? | 23µM | . | .
COC(=O)CSc1ncnc2c1sc1nc(-c3ccco3)c3c(c12)CC(C)(C)OC3 | / | / | / | . | .
N#Cc1c(NC(=O)COC(=O)c2ccc(O)cc2O)sc2c1CCC2 | 22µM | ? | ? | / | /
O=C(NC(=S)Nc1cccc(C(F)(F)F)c1)c1ccc2nonc2c1 | . | ? | ? | 10µM | 3.16µM
N=c1c2c(-c3ccccc3)c(-c3ccccc3)n(Cc3ccco3)c2ncn1Cc1ccco1 | . | 9.2µM | 6.51µM | 28.2µM | ?
CCCN(C(=O)Cn1ncc2c(=O)oc3ccccc3c21)c1cccc(C)c1 | . | 23.1µM! | 20.6µM | . | .
COc1ccc(CCn2c(=O)c3cccnc3n(CC(=O)Nc3c(C)cccc3C)c2=O)cc1OC | . | . | . | / | /
O=C(CSc1cccc[n+]1[O-])N1CCCCCC1 | . | . | . | . | .
O=C(c1ccc(Br)cc1)c1cc([N+](=O)[O-])ccc1N1CCOCC1 | . | 0.82µM | 1.5µM | . | .
Cc1ccc(-c2nc3ccc(Cl)cn3c2Nc2ccc3c(c2)OCCO3)s1 | . | 18.4µM | ? | / | /
CCOC(=O)C1CCN(C(=O)c2c(-c3c(Cl)cccc3Cl)noc2C)CC1 | . | . | . | . | .
COc1ccc(NS(=O)(=O)c2cccc(C(=O)NCC(c3ccco3)N3CCCC3)c2)cc1 (centres undefined) | .[0.505 µM] | . | . | / | /
O=C(CNC(=O)C(c1ccccc1)c1ccccc1)N/N=C/c1ccc(O)cc1O | / | 5.8µM | 6.5µM | . | .
CC1(C)CC(=O)c2sc(NC(=O)CCS(=O)(=O)c3ccccc3)nc2C1 | . | 3.3µM | 5.8µM | 5.6µM | ?
Cc1nc2c(-c3ccccc3)c(C)[nH]n2c(=O)c1Cc1ccc(C(C)C)cc1 | . | 2.6µM | 2.3µM | / | /
COc1ccc(/C=C/C(=O)NC(=S)Nc2ccccn2)cc1 | / | . | . | . | ?
COc1cc(/C=C(\C#N)C(=O)Nc2cccc(C(=O)O)c2)ccc1OCc1ccc(Cl)cc1 | .[0.0935 µM] | . | ? | . | .
COc1ccc(Cl)cc1NC(=O)CN(C)CC(=O)Nc1cc(OC)c(OC)c(OC)c1 | / | 5.8µM | 4.1µM | . | .
Oc1ccc2ccccc2c1C=NC12CN3CCN(CN(C3)C1)C2 | . | 13µM | ? | . | .
CCOC(=O)c1ccc(N2C(=O)CC(SCC(N)C(=O)OCC)C2=O)cc1 (centres undefined) | . | . | . | . | .
O=C(N/N=C/C=C\c1ccco1)c1ccccn1 | / | 9.2µM | 16.4µM | . | .
COc1ccc(/C=C2\SC(=S)N(CCCC(=O)Nc3cc(C)on3)C2=O)cc1OC | . | . | . | 5.01µM | 2µM
O=C(c1cccc(F)c1)N1CCN(C(=O)c2nn3cccnc3c2Cl)CC1 | . | . | . | .[0.365 µM] | .
COc1ccccc1CCC(=O)Nc1ccc2c(c1)c(=O)n(C)n2-c1cccs1 | / | 3.66µM | 3.66µM | / | /
O=C(/C=C/c1ccoc1)c1ccccc1O | . | . | . | . | ?
O=C(Oc1ccc[nH]c1=O)c1cccc(Cl)c1 | . | . | ? | . | .
